Screening results (PubChem BioAssay)
Only some compounds are listed: those with a hit (about 7.4% of all), similar ones and a draw of the others.
hNpr1 antagonist: antagonists of human natriuretic peptide receptor Npr1. HEK293 hNpr1 GloSensor cGMP, ANP-stimulated luminescence. 1.6% of 76,000 active. P16066. AID 1347048. Potency, µM (doses to about 46.3 µM), without a hit: top-dose activity change, negative = inhibition, hits mostly inhibitors; calls by dose curve; further: nearly all actives have a fitted effect of over 60% in size
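Compound pre-incubated 30 min at room temperature on GloSensor-loaded HEK293 cells stably carrying hNpr1 and the pGS-40F cGMP biosensor. Stimulation uses hNppA at 0.1 nM final; luminescence is taken at baseline and 20 min post-agonist.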
HEK293 tox: cytotoxic compounds in HEK 293 cells; Potency, µM (top dose mostly 115 µM), inactives show at the highest dose activity change, negative = cytotoxicity, usual class: inhibitors; HEK 293 viability, ATP luminescence (CellTiter-Glo), 48-72 h; 6.6% of 94,000 active; further: nearly all actives have a fitted effect of over 60% in size
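Cytotoxicity was scored by loss of ATP-coupled luminescence (CellTiter-Glo) in HEK 293 cells. Compound treatment ran 48 or 72 hr at 37 degree Celsius, 5% CO2, 95% humidity.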
SNCA expr inhib: reduces expression of the alpha-synuclein gene; AID 1671194; 0.17% of 140,000 active; Potency, µM (top dose mostly 57.2 µM), for the others: at the top dose activity change, negative = inhibition, usual class: inhibitors; HEK-293 SNCA-luciferase knock-in, luminescence, 24 h;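 further: plate controls were DMSO cells for no effect and cell-free wells for full effect; nearly all actives have a fitted effect of over 45% in size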
3T3 cytotox: kills NIH 3T3 cells. Potency, µM (highest dose often 96.7 µM), without a hit: at the highest dose activity change, negative = cytotoxicity, actives largely listed as inhibitors. NIH 3T3 viability, CellTiter-Glo ATP luminescence, 48-72 h. 4.3% of 94,000 active; further: nearly all actives have a fitted effect of over 55% in size
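Mouse fibroblast NIH 3T3 cells, 400 per well, received compound via pintool and were incubated for 48 or 72 hr prior to CellTiter-Glo ATP luminescence measurement.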
Luciferase inh: Photinus pyralis luciferase inhibition; Potency, µM (highest dose often 115 µM), usual class: inhibitors; 2.5% of 76,000 active; purified P. pyralis luciferase, luminescence, biochemical; P08659; AID 1347043; further: nearly all actives have a fitted effect of over 65% in size
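Inhibitors were tested against purified firefly luciferase in a biochemical, low-substrate format (both substrates at 10uM) and luminescence measured with a CCD imager.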
HEK293 viab: counter-screen for SNCA expression inhibitors: cell viability; HEK-293-SNCA-luc viability, GF-AFC fluorescence, 24 h; 0.12% of 150,000 active; Potency, µM (titrated, usually from 57.1 µM), for the others: top-dose activity change, negative = cytotoxicity, hits mostly cytotoxic; AID 1671193;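 further: 0% = DMSO-treated cells and -100% = medium-only wells without cells; nearly all actives have a fitted effect of over 30% in size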
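Cytotoxicity counterscreen: after 24 h compound treatment of genome-edited SNCA-luciferase HEK-293 cells, live-cell protease substrate GF-AFC read by fluorescence after 30 min; activity scaled between DMSO (0%) and medium-only (-100%), curves Hill-fitted.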
Starred values were filed as active, the others as inactive; i = inactive; ? = inconclusive; · = no result shown; [ ] = another dose, or the depositor's remark. Unless noted, the call rests on the fitted dose curve; in most records, active means well fitted curve in the direction sought with a large enough effect; inconclusive means small, poorly fitted or top-dose-only effect, or another doubt; inactive means no such curve, though single readings can be large; an effect the other way counts as inactive or inconclusive. Unless noted, on the % scale 0 is the no-effect control and ±100 the full control effect; potency means the concentration at half of the fitted maximal effect.

SMILES	hNpr1 antagonist	HEK293 tox	SNCA expr inhib	3T3 cytotox	Luciferase inh	HEK293 viab
O=C(NCc1ccc(Cl)cc1)c1ccc2nnc(CC3CC3)n2c1	·	?	-12%[87.6 µM]	?	·	?
O=C(NC[C@H]1COCc2nc3cc(F)ccc3n21)c1ccc(Cl)cc1	-10%[70.6 µM]	71µM*	-3%[87.6 µM]	?	i	-25%[87.6 µM]
Cc1ccc(CN(C)Cc2ccc(-c3ccccc3)cc2)cc1	19%[70.6 µM]	?	4%[87.6 µM]	?	i	?
COCCNC(=O)CNC(=O)c1cccc(-c2ccc(SC)cc2)c1	·	?	28%	-25%	·	2%
COc1ccc(C(=O)N2CC(CNC(=O)N3CCCC3)C3(CCOCC3)C2)cc1 (stereo unspecified)	·	i	3%	-5%	·	-19%
CCCN1CCCC2(CCN(c3cc(C)c4cccc(OC)c4n3)C2)C1=O (stereo unspecified)	-2%	?	-27%	-17%	i	-1%
O=C(c1ccc(Cl)cc1)N1CC2(CCCN2Cc2ccc(C(F)(F)F)cc2)Cc2ccccc21 (stereo unspecified)	·	?	5%	?	·	-8%
Cc1ccc(C2=NC3(CCN(C(=O)c4ccoc4)CC3)ON2)cc1	-18%	-2%	35%	-5%	32µM*	4%
Cc1ccc(-c2cc3c(=O)n(CCNC(=O)C4CCCCC4)ccn3n2)cc1C	-5%	-1%	55%	0%	0.63µM*	-4%
CCOC(=O)c1ccc(Nc2nc(-c3ccccc3)no2)cc1	-30%	?	84%	?	?	-5%
O=C(c1ccc(C(F)(F)F)cc1)N1CCC(C(=O)N2CCC(N3Cc4cccn4C3=O)CC2)CC1	·	?	-12%	?	·	-15%
COc1ccc(C(=O)N2CCCC(c3nc(CCOCC4CCCC4)no3)C2)cc1F (stereo unspecified)	?	45µM*	?	?	i	-12%
N#Cc1cccc(CN2CCCCCNC(=O)[C@@H]3CCC[C@@H]32)c1	-3%	-21%	7%	-24%	i	5%
C[C@H]1CCCN1C(=O)c1nnc(COc2ccc3cccnc3c2)n1-c1cccnc1	5%[70.6 µM]	-16%[172 µM]	?	?	i	-10%[87.6 µM]
O=C(c1ccc(Cl)cc1)N1CCC2(CC1)C(=O)NCN2CCc1ccc(Cl)cc1	·	40µM*	-23%	?	·	-15%
CCOC(=O)NC1CCCN(Cc2cccc(-c3ccc(C)c(Cl)c3)c2)C1 (stereo unspecified)	·	40µM*	8%	?	·	7%
COc1ccccc1-c1cc(-c2ccncc2)c2cncn2c1	-23%[70.6 µM]	89µM*	?	11µM*	i	-1%[87.6 µM]
O=C(Nc1ccc(Cl)cc1)NC1CCN(c2nccc(Nc3ccccc3F)n2)CC1	·	35µM*	-28%	40µM*	·	6%[12.5 µM]
O=C(C1CCCC1)N1CC2(CCN(CC3CCCCC3)C2)Cc2ccccc21 (stereo unspecified)	·	?	-13%	32µM*	·	-16%
COc1ccc(-c2ccc3ncc(Nc4ccccc4C)n3n2)cn1	-1%[70.6 µM]	?	-12%[87.6 µM]	89µM*	i	-17%[87.6 µM]
COc1ccc(NC(=O)N[C@@H]2C=C[C@@H](c3c(C)nn(-c4ccccn4)c3C)C2)cc1	-19%[70.6 µM]	71µM*	72%[87.6 µM]	112µM*	?	-18%[87.6 µM]
Cc1ccc(-c2cc(-c3ccncc3)c3cncn3c2)cn1	0%[70.6 µM]	?	-21%[87.6 µM]	?	i	-13%[87.6 µM]
CCOc1ccc(NC(=O)Cn2c(-c3ccccc3)nc(C)cc2=O)cc1	-3%	?	?	?	i	-15%
O=C(c1ccc2c(c1)OCO2)N1CCC(Cc2nc(-c3ccccc3)no2)CC1	4µM*	10µM*	7%	?	?	-3%
Fc1ccc(-c2cc(CC3(NCc4ccco4)COC3)no2)cc1	-15%[70.6 µM]	89µM*	-3%[87.6 µM]	?	i	3%[87.6 µM]
SMILES	hNpr1 antagonist	HEK293 tox	SNCA expr inhib	3T3 cytotox	Luciferase inh	HEK293 viab
CN(C)CCOCC1(C)COc2ccc(C(=O)Nc3ccc4[nH]ccc4c3)cc2N1 (stereo unspecified)	2%[70.6 µM]	?	?	?	50µM*	6%[87.6 µM]
COc1ccc(OC)c(CN2CCNc3cnc(Nc4cccnc4)cc3C2)c1	-14%[70.6 µM]	?	-26%[87.6 µM]	?	i	6%[87.6 µM]
O=C(c1[nH]nc2c1COc1ccccc1-2)N1CCC(Cc2nncn2CC2CC2)CC1	0%	-28%	-5%	40µM*	i	-4%
COc1ccccc1-c1cnc(Nc2cccnc2)c2c1CCO2	?	79µM*	15%[87.6 µM]	?	?	-16%[87.6 µM]
COc1cccc(-c2ccc(C(=O)NCCNC(=O)Cc3ccc(F)cc3)cc2)c1	·	89µM*	·	?	·	·
CC(=O)N1CCN(C(=O)C2(C)CCc3cnc(Nc4ccccc4)nc32)CC1 (stereo unspecified)	-3%[70.6 µM]	-1%[172 µM]	3%[87.6 µM]	?	i	2%[87.6 µM]
OCC1(CN2CCCC2)CCN(C/C=C/c2ccccc2)CC1	3%	35µM*	13%	?	i	-15%
O=C(NC1CCCN(c2ccnc3ccnn23)C1)c1ccc2c(c1)OCO2 (stereo unspecified)	·	35µM*	21%	?	·	?
COc1cc(NC(=O)c2cc3c(N4CCSCC4)nc(C)cn3n2)cc(OC)c1OC	-25%	35µM*	7%	?	i	-9%
Cc1cccc(S(=O)(=O)Nc2cccc(-c3ccc(N4CCCCC4)nn3)c2)c1	·	·	92%	·	·	-23%
COc1ccccc1-c1cc(C(=O)NC2CCCCCC2)nn2cnnc12	·	?	19%	?	·	-6%
O=C(CCc1ccccc1)N1CCCC(n2cc(-c3nc(-c4ccccc4)no3)nn2)C1 (stereo unspecified)	?	45µM*	68%	?	?	-1%
CC1=C[C@@H](CN2CCN(CCO)CC2)[C@H](C(C)C)C[C@H]1Cc1nnc(-c2ccncc2)o1	1%	45µM*	-20%	?	i	-18%
OCC1CN(C2CCC2)CC12CCN(Cc1ccsc1)CC2 (stereo unspecified)	2%	89µM*	6%	?	i	-2%
COc1ccc(C2Cn3cnc(C(=O)N4CCC(C(=O)NCCC5=CCCCC5)CC4)c3CO2)cc1 (stereo unspecified)	4%	1%	5%	i	i	2%
CC(C)C[C@@H]1N[C@H](C(=O)N2CCC(O)(c3ccccc3)CC2)Cc2cn(C)c3cccc1c23	-1%	?	?	32µM*	i	-15%
COc1ccccc1-n1c(=O)c(C(=O)NC(C)C)nc2cccnc21	·	-7%[172 µM]	19%[87.6 µM]	-21%[138 µM]	·	4%[87.6 µM]
